Laboratory results taken from PubChem BioAssay (NCI).
This is part of a sample that, as a whole, favours compounds with a hit. Of some 83,000 tested, about 20% had one in any assay.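 Interpretation: 100, growth as untreated; towards 0, rising growth inhibition; 0, no net growth; 0 to -100, cell death. Compounds scoring below 10 were considered active.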 Values without a mark were called inactive. Calls of active or inactive are those of the source.

Columns and labels:
Assay in all cases: NCI-60 one-dose screen, 48 h (100 = growth as untreated, 0 = no growth, -100 = all killed)
Settings in all cases: 10 µM unless noted
BT-549 breast = tested on: BT-549 breast
MDA-MB-435 melanoma = tested on: MDA-MB-435 melanoma
SW-620 colon = tested on: SW-620 colon
MCF7 breast = tested on: MCF7 breast
KM12 colon = tested on: KM12 colon
HCC-2998 colon = tested on: HCC-2998 colon
HCT-116 colon = tested on: HCT-116 colon

SMILES | growth (BT-549 breast) | growth (MDA-MB-435 melanoma) | growth (SW-620 colon) | growth (MCF7 breast) | growth (KM12 colon) | growth (HCC-2998 colon) | growth (HCT-116 colon)
C#C[C@@]1(O)[C@@H](CO)O[C@@H](n2cc(I)c3c(N)ncnc32)[C@@H]1O | -13.2% (active) | 14.6% | 0.663% (active) | 1.73% (active) | 9.88% (active) |  | 
COc1cc(-c2csc(NC(=O)Nc3ccc(Cl)cc3)n2)cc(OC)c1OC | 31.9% | 18.1% | 42.1% | 8.71% (active) | 13.4% | 38.9% | 
COc1ccc2[nH]c(-c3ccccc3)c(C=C(C#N)C#N)c2c1 | 4.38% (active) | -55.1% (active) | 25.1% | 17.1% | 18.6% | 49.3% | 
NC(=O)C(O)(c1ccccc1)c1ccccc1 | 113% | 103% | 96% | 91.5% | 96.9% | 98.5% | 
Nc1c(C(=O)Nc2ccccn2)sc2nc3c(cc12)C(=O)CCC3 | 53.5% | -42.9% (active) | 23.7% | 22% | 16.3% | 49.3% | 
COc1ccc(NC(=O)Nc2ccc(Nc3nc(C)cc(Nc4ccc(C)cc4)n3)cc2)cc1 | 3.93% (active) | -97.5% (active) | -62% (active) | -63.8% (active) | -88.1% (active) | -74.6% (active) | 
CCOc1ccc(C2N(c3cc(OC)c(OC)c(OC)c3)C(=O)C2(F)F)cc1 (stereo not drawn) | 44.2% | 16.8% | 25.5% | 17.2% | 28% | 81.7% | 
Cc1nc2sc(C(=O)Nc3ccccc3)c(N)c2cc1C(C)O (stereo not drawn) | 74.3% | -41.1% (active) | 26.4% | 16.7% | 26.1% | 46.8% | 
COc1ccc(-c2nnc(N3CCN(C(=O)CN4CCN(c5ccc(OC)cc5)CC4)CC3)nc2-c2ccc(OC)cc2)cc1 |  | -68.1% (active) | -92.5% (active) | -69.8% (active) | -13.1% (active) | 33.9% | -41.1% (active)
C=C(C)[C@@H]1CC[C@]2(C(=O)NCCCO)CC[C@]3(C)[C@H](CC[C@@H]4[C@@]5(C)CCCNC(C)(C)[C@@H]5CC[C@]43C)[C@@H]12 | 78.5% | 69.9% | 74.9% | 41.5% | 84.5% | 74.3% | 
CCOC(=O)C(=Cc1c(-c2ccccc2)[nH]c2ccccc12)C(=O)OCC | 67.1% | 14.5% | 53.5% | 41.6% | 24.1% | 80.7% | 
COc1ccc(-c2cc(-c3nnc(SCC(=O)Nc4ccc(/C(C)=N\O)cc4)n3-c3ccccc3)c3cc(OC)ccc3n2)cc1 | 63.7% | 79.2% | 82.1% |  | 61.1% | 100% | 
O=C(CSC(=S)N1CCCCC1)Nc1ccccc1 | 101% | 110% | 102% | 99.8% | 95.8% | 98.2% | 
O=C1[C@@H](OS(=O)(=O)CC(F)(F)F)[C@H](c2ccc(F)cn2)N1c1cc2c3ccccc3ccc2c2ccccc12 | 66.2% | 30.5% | 47.6% | 64% | 87% | 105% | 
C=C(C)[C@@H]1CC[C@]2(C(=O)n3ccnc3)CC[C@]3(C)[C@H](CC[C@@H]4[C@@]5(C)CCCNC(C)(C)[C@@H]5CC[C@]43C)[C@@H]12 | 40.2% | -34.4% (active) | -62.8% (active) | -20.3% (active) | 28.4% | 6.43% (active) | 
O=C(CCc1nnco1)c1nc2ccc([N+](=O)[O-])cc2[nH]1 | 106% | 106% | 106% |  | 102% | 93.4% | 
CCOC(=O)c1c(C(F)(F)F)n([O-])c2ccc(Cl)cc2[n+]1=O | -59.6% (active) | -70.1% (active) | -64.7% (active) | -57.6% (active) | -78.5% (active) | -90.8% (active) | 
CCCCCCCCCCCCCC1=NCC[N+]1(CCO)Cc1ccccc1 (stereo not drawn) | -50.7% (active) | -91.8% (active) | -78.2% (active) | -84.8% (active) | -85.1% (active) |  | 
COc1cc(C2=NN(C=O)C(c3cccc(Nc4ccnc5cc(C(F)(F)F)ccc45)c3)C2)cc(OC)c1OC (stereo not drawn) |  | 43.5% | 64.6% | 38.4% | 59.7% | 70.1% | 58.4%
OCCNc1nc(NCCO)nc(Nc2ccc(C3=NN(c4cc(Cl)cc(Cl)c4)C(c4ccc(Cl)cc4)C3)cc2)n1 (stereo not drawn) |  | -15.8% (active) | 23.4% | 3.94% (active) | 19.3% | 27.1% | 4.84% (active)
O=C1CC23OC(C(O)c4ccccc4N12)C1C(c2ccccc2)=NOC13 (stereo not drawn) |  | -28% (active) | 29.2% | 26.4% | 28.9% |  | 21.3%
O=C(/C(=C\c1c(-c2ccccc2)[nH]c2ccccc12)S(=O)(=O)c1ccccc1)c1ccccc1 |  | 17.2% | 53% | 40.7% | 27% | 73.1% | 33%
Cc1c(Cl)cccc1NC(=O)c1sc2nc3c(cc2c1N)CN(Cc1ccccc1)CC3 |  | -4.11% (active) | 16.8% | 16.1% | 30.8% | 82.9% | 39.3%
COc1cc(C2=NN(C(C)=O)C(c3cccc(Nc4ccnc5cc(C(F)(F)F)ccc45)c3)C2)cc(OC)c1OC (stereo not drawn) |  | 56.6% | 66.1% | 37.9% | 64.8% | 72.2% | 48.4%

SMILES | growth (BT-549 breast) | growth (MDA-MB-435 melanoma) | growth (SW-620 colon) | growth (MCF7 breast) | growth (KM12 colon) | growth (HCC-2998 colon) | growth (HCT-116 colon)
COc1ccc(C2C(c3ccccc3)C(=O)N2c2cc(OC)c(OC)c(OC)c2)cc1I (stereo not drawn) |  | 2.2% (active) | 23.7% | 8.53% (active) | 15.3% | 31.8% | 3.14% (active)
CC(=O)c1c(OCC#N)ccc2c(C)cc(=O)oc12 |  | 107% | 96.8% | 99.2% | 107% | 109% | 101%
S=C(Nc1ccc(Cl)cc1)c1ccccn1 |  | 106% | 100% | 81.4% | 100% | 110% | 89.7%
O=c1[nH]c2ccccc2cc1-c1nc2ccc(Cl)cc2[nH]1 |  | 32.5% | 42.5% | 23.8% | 5.1% (active) | 79.7% | 22.2%
O=C(O)c1cn(C2CC2)c2cc(N3CCN(C(=O)CSc4nnc(-c5ccc(Cl)cc5)n4-c4ccccc4)CC3)c(F)cc2c1=O |  | 102% | 109% | 110% | 103% | 102% | 103%
C=C(C)[C@@H]1CC[C@]2(C(=O)OCCOCCOCC[P+](c3ccccc3)(c3ccccc3)c3ccccc3)CC[C@]3(C)[C@H](CC[C@@H]4[C@@]5(C)CC[C@H](C)C(C)(C)[C@@H]5CC[C@]43C)[C@@H]12 |  | -93.7% (active) | -83.5% (active) | -77% (active) | -81.3% (active) | -85.5% (active) | -88.4% (active)
Oc1ccc(CNNc2ccnc3c(O)cccc23)c2cccnc12 |  | 38.1% | 27.9% | 11.2% | 22.9% | 35.7% | 27.3%
CCCCOc1nc2ccc(C)cc2cc1/C=C/C(=O)/C=C/c1ccc2c(c1)OCO2 |  | 35.8% | 99.5% | 37.8% | 87.3% | 106% | 10.5%
Cc1cc(Nc2nc(SCc3ccc(C(=O)Nc4ccc(F)cc4N)cc3)nn3cccc23)n[nH]1 |  | 12.8% | 23.9% | 23.5% | 7.02% (active) | 23.9% | 10.1%
c1ccc(-c2n(Cc3ccc4ccccc4n3)cc[n+]2Cc2ccc3ccccc3n2)cc1 |  | 15.4% | 37.5% |  | 15.8% | 26.6% | 
CCCCn1c(=O)c(/C=C/C(=O)/C=C/c2ccc(OC)cc2)cc2cc(Cl)ccc21 |  | 95.6% | 18.3% | 34.4% | 25.9% | 90.7% | 
CCOC(=O)c1c(C)nc2c(c1N)/C(=C/c1cccs1)C(=O)N2Cc1ccccc1 |  | 88.9% | 58% | 8.22% (active) | 40.5% | 96% | 
CCc1n(Cc2ccc3ccccc3c2)c2ccccc2[n+]1Cc1ccc2ccccc2c1 |  | 46.7% | 77.1% | 49.6% | 39.6% | 58% | 51.5%
COc1ccc2oc(=O)cc(-c3c(C#N)c(N)n4nc(N)c(C#N)c4c3C#N)c2c1 |  | 113% | 98% | 105% | 99% | 96.6% | 108%
O=C(Nc1ccc(N=Cc2ccccc2O)cc1)NC1C=c2ccccc2=CC1 (stereo not drawn) |  | 104% | 105% | 92.6% | 103% | 100% | 104%
CCCS(=O)(=O)Nc1ccc(F)c(C(=O)c2c[nH]c3ncc(-c4ccc(OCCCC5CCCCN5)nc4)cc23)c1F (stereo not drawn) |  | 25.9% | 116% | 69.4% | 103% | 108% | 70%
COc1cc(C(C)c2ccc3c(ccn3C)c2)cc(OC)c1OC (stereo not drawn) |  | -40.6% (active) | 28% | 14.6% | 10.3% | 23.4% | 5.43% (active)
NS(=O)(=O)c1ccc(-n2ncc(NC(=O)Nc3ccc(S(=O)(=O)Nc4nccs4)cc3)c2-c2ccccc2)cc1 |  | 98.1% | 98.5% | 92% | 108% | 107% | 93%
COc1cc(-c2csc(NC(=O)Nc3cc(Cl)cc(Cl)c3)n2)cc(OC)c1OC |  | 27.1% | -26.4% (active) | 8.04% (active) | 18.5% | 70.8% | -28.9% (active)
COc1cc(/C=C/C(=O)c2ccc(NC(=O)CSc3nnc(-c4cc(OC)c(OC)c(OC)c4)n3-c3ccccc3)cc2)cc(OC)c1OC |  | -36.1% (active) | -76.4% (active) | 11.2% | -6.65% (active) | -91.8% (active) | -80.6% (active)
O=C(NCc1ccccc1)c1ccc2c(c1)NC(=O)[C@@H]1CCCN21 |  | 99.6% | 96.4% | 85.4% | 84% | 88% | 105%
N#Cc1ccc(N2Cc3cc(Cl)ccc3OC3=C2C(=O)N(Cc2ccccc2)C3=O)cc1 |  | -42.5% (active) | -75.8% (active) | -1.6% (active) | 61.4% | 40.4% | -82.7% (active)
O=C(O)c1ccc(-n2cc(/C=N/Nc3ccc(Cl)cc3Cl)c(-c3ccccc3)n2)cc1 |  | 95.5% | 96.3% | 69.8% | 83.4% | 101% | 76.8%
